PP5 primary: PP5 phosphatase inhibitors, primary screen, biochemical, fluorescence | Serine/threonine-protein phosphatase 5 (Homo sapiens), P53041 | purified PP5c, OMFP substrate fluorescence | inhibition, % at 6.7 µM | 320,000 compounds, 0.18% hits | AID 1987, 2009;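 active = inhibition above the campaign's mean inhibition across all tested compounds plus 3 SD, cut at about 9.5% in these data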;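 also: 0% = DMSO only and 100% = 100 µM cantharidin control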
PP1 counter: PP1-alpha phosphatase inhibitors, primary screen, counter-screen for PP5 inhibitor project, biochemical, fluorescence, OMFP substrate, single point | inhibition, % at 6.7 µM | purified PP1alpha | 320,000 compounds, 0.9% hits;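 active = inhibition above the mean inhibition of all tested compounds plus 3 SD, computed separately for each screening campaign, cut at about 15% in these data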
Target sequence (P62136 whole entry, looked up): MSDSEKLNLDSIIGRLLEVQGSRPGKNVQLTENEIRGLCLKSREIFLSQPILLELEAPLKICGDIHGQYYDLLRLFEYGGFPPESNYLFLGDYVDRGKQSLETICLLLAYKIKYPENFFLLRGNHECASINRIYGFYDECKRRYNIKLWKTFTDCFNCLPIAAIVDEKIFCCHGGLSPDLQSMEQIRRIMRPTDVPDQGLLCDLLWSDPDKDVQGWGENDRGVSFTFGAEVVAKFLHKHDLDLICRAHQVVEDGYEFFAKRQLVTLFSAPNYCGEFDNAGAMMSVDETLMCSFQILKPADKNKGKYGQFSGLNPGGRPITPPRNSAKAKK
CSC inhib: cancer stem cell viability inhibitors, primary screen, luminescence. cancer stem cell-like cells viability. inhibition, % at 7.5 µM. 300,000 compounds, 1.1% hits. AID 2717, 2010; in the data active = inhibition above about 75%; inconclusive = no clear call, values can overlap the other calls; tested in HMLE shEcad cells
Calb FLC: C. albicans growth inhibition with fluconazole, primary screen, CaCi-2 strain, Alamar Blue fluorescence | growth inhibition, % (test concentration not listed) | C. albicans CaCi-2 (fluconazole-resistant clinical isolate) + fluconazole, 48 h | 300,000 compounds, 0.57% hits | AID 1979, 2009;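 active = growth inhibition above about 58% in most replicates, limit read from the data, passing the limit was not always enough; inconclusive = exactly half the replicates above a set limit; inactive = most replicates below a set limit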;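 also: all wells also contain fluconazole at 8 µg/ml as a sub-toxic cotreatment; 0% = median of DMSO wells and 100% = median of geldanamycin control wells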
ALR inh: inhibitors of human ALR sulfhydryl oxidase, primary screen, biochemical, H2O2 detection, HRP-luminol luminescence, single point. purified ALR, DTT oxidation. inhibition, % (concentration not given with the values). AID 485317, 2010. 290,000 compounds, 3.8% hits;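 active = mean replicate inhibition above about 79%, with every replicate also reaching it, limit read from the data; inconclusive = only one of the two criteria met; inactive = mean below limit and not every replicate reaching it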
Target sequence (P55789 whole entry, looked up): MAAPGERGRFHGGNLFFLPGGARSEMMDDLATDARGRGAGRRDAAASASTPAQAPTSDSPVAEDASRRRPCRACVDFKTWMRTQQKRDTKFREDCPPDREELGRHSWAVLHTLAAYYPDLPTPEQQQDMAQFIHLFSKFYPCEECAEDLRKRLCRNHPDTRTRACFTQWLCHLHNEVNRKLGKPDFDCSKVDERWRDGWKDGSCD
PP1 inh confirm: PP1 phosphatase inhibitors, confirmation, biochemical, fluorescence, OMFP substrate, triplicate; shares compounds with PP1 counter; inhibition, % at 6.7 µM; purified PP1alpha; AID 2358, 2010; 1,900 compounds, 52% hits;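 active = mean PP1 inhibition above a set limit taken from the earlier primary screen, cut at about 15% in these data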
PP5 inh counter: PP5 phosphatase inhibition by PP1 hits, confirmation, counter-screen for PP1 inhibitor project, biochemical, fluorescence, triplicate; shares compounds with PP1 counter; purified PP5c, OMFP fluorescence; inhibition, % at 6.7 µM; 1,900 compounds, 4% hits;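 active = mean PP5 inhibition over triplicate wells above about 9.5% taken from the earlier PP1 screen, limit read from the data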
* marks the source's active call; other numbers are inactive results; ? = inconclusive; / = no result given. Sampled rows, rich in hits. Any-hit rate of the full collection: about 5.4%.

SMILES	PP5 primary	PP1 counter	CSC inhib	Calb FLC	ALR inh	PP1 inh confirm	PP5 inh counter
O=C(N/N=C/c1cc([N+](=O)[O-])ccc1O)c1cccc(N2CCCC2=O)c1	3	25*	-8	-1	4	21*	-5
O=c1c(C=NCCCn2ccnc2)c(-c2ccccc2)[nH]n1-c1nc2ccccc2s1	5	29*	-9	-11	-3	2	-1
CC(Sc1nnc(C(C)N(C)C)n1-c1ccc(Cl)cc1)C(=O)Nc1ccc2c(c1)OCO2 (stereo not drawn)	-1	4	-6	-3	-7	/	/
CCOC(=O)/C(C#N)=C/c1c(Oc2cccc(C)c2)nc2ccccn2c1=O	2	-1	-2	-5	1	/	/
COc1ccc2[nH]c(=O)c(CN(Cc3ccco3)C(c3nnnn3Cc3ccccc3)C(C)C)cc2c1 (stereo not drawn)	4	0	21	13	0	/	/
COc1cc(NS(=O)(=O)c2ccc(Nc3nc(-c4ccccn4)cs3)cc2)nc(OC)n1	7	63*	-14	12	28	71*	1
COc1ccc(OC)c(-c2nnc(SCC(=O)N3CCCc4ccccc43)o2)c1	-1	3	-1	6	-3	/	/
COc1cc([N+](=O)[O-])cc(/C=N/NC(=O)c2cc(-c3ccccc3)nc3ccccc23)c1O	-1	40*	56	89*	0	40*	-1
CC(C)CN(CC(C)C)C(=O)Nc1ccc(F)cc1F	1	1	-10	-1	-3	/	/
Cc1ccccc1C(=O)N1CCc2cc(-c3nc(NC(=O)Cc4ccc5c(c4)OCO5)sc3C)ccc21	4	19*	0	1	0	19*	3
Cc1cccc2c(=O)cc(C(F)(F)F)[nH]c12	4	-6	16	29	-2	/	/
Cc1ccc(Cl)cc1NC(=O)C1C2CCC(O2)C1C(=O)O (stereo not drawn)	56*	52*	-6	-1	3	10	16*
O=C(Nc1cccnc1)c1cc(-c2cccnc2)nc2ccc(Br)cc12	1	-3	/	-1	/	/	/
CC(=O)NS(=O)(=O)c1ccc(NC(=O)/C=C/c2ccco2)cc1	0	4	-5	-24	7	/	/
CCOC(=O)c1ccccc1NC(=O)COC(=O)CCCOc1ccccc1	3	1	-15	-1	-1	/	/
COc1ccc(C(=O)Nc2ccnn2C2CCN(Cc3ccc4nonc4c3)CC2)cc1	2	2	-10	3	-2	/	/
CC(=O)NC1C(O)OC(CO)C(O)C1O (stereo not drawn)	1	-1	-3	0	-28	/	/
COc1ccc(CNc2nc(NCc3ccc(OC)cc3)c3[nH]cnc3n2)cc1	3	18*	-8	20	-9	6	11*
O=[N+]([O-])c1cc(S(=O)(=O)NC2=NCCCCC2)ccc1NCC1CCCCC1	2	-3	-9	-11	-37	/	/
Cc1ccc(CC2C(=O)N(CC(=O)O)C(=O)C2C)cc1 (stereo not drawn)	-1	-2	4	6	4	/	/
Cc1cc(C)nc(SCc2ccc(C(=O)N/N=C/c3ccncc3)cc2)n1	0	-3	-2	8	-42	/	/
COc1ccccc1C(=O)NCCC(=O)N1CCCCC1	0	0	2	-18	-15	/	/
Cc1ccc(-c2cc(C(=O)Nc3ccc(S(=O)(=O)N4CC(C)OC(C)C4)cc3)[nH]n2)c(O)c1 (stereo not drawn)	2	19*	0	6	5	16*	1
O=C(Nc1ccc2c(c1)OCO2)c1nn(-c2ccccc2)c(=O)c2ccccc12	2	4	12	17	-2	/	/
Cc1ccc2nc(NNC(=O)c3ccc(S(=O)(=O)N4CCc5ccccc5C4)cc3)sc2c1	1	29*	102*	59	2	25*	2
SMILES	PP5 primary	PP1 counter	CSC inhib	Calb FLC	ALR inh	PP1 inh confirm	PP5 inh counter
Cc1ccc(S(=O)(=O)n2ccc3c(OCCOCCSCC(NC(=O)OC(C)(C)C)C(=O)O)cccc32)cc1 (stereo not drawn)	6	21*	5	39	7	9	4
O=S(=O)(NCc1ccc2c(c1)OCO2)c1cccc(F)c1	/	/	/	4	-1	/	/
Cc1cc(C)c(O)c(-c2cc(C(=O)NCc3ccccc3)[nH]n2)c1	4	3	-20	-5	5	/	/
COc1cc(NC(=O)Cc2c(C(=O)O)[nH]c3ccccc23)cc(OC)c1OC	0	18*	5	0	-4	2	-1
COC(=O)c1sc(NC(=O)COc2cccnc2[N+](=O)[O-])c(C(=O)OC)c1C	5	27*	13	/	-2	15	0
CCOC(=O)C1CCN(C(=O)CCCn2c(=O)c3cccn3c3cccnc32)CC1	1	-3	-20	21	6	/	/
COc1ccc(NS(=O)(=O)c2ccc(N/N=C(\C)c3ccncc3)c([N+](=O)[O-])c2)cc1	4	24*	33	1	/	16*	6
Cc1ccc(OCCN2C(=O)C(=O)c3cc(C)ccc32)cc1	0	18*	?	-2	/	8	-4
Oc1ccccc1Nc1nc(NCc2ccccc2)c2ccccc2n1	3	19*	103*	50	?	0	3
O=C(Cc1c(F)cccc1Cl)Nc1cc(S(=O)(=O)N2CCCCC2)ccc1N1CCOCC1	0	-1	27	-17	-10	/	/
Cc1ccc(C)c(NC(=O)CSc2nc3nc(-c4cccs4)cc(C(F)(F)F)c3c(=O)[nH]2)c1	3	23*	96*	-7	1	14	-1
COC(=O)C1=C(CSc2nc3c(cc2C#N)CN(C)CC3)OC(N)=C(C#N)C1c1ccccc1F (stereo not drawn)	3	18*	0	17	-4	5	4
CCc1nnc(NS(=O)(=O)c2ccc(NC(=S)NC(=O)/C=C/c3ccc(F)cc3)cc2)s1	3	20*	-7	30	/	12	2
Cc1cc(N2C(=O)C(O)=C(C(=O)c3ccco3)C2c2ccc(Cl)cc2)no1 (stereo not drawn)	1	20*	-15	2	48	17*	0
COc1ccc(OC)c2sc(N(CCCN(C)C)C(=O)c3ccc(S(=O)(=O)N4CCc5ccccc5C4)cc3)nc12	3	20*	101*	12	-4	22*	1
CCCCn1c2ccccc2c2nnc(SCC(=O)NC3=NN=C(c4ccccc4)CS3)nc21	2	26*	0	0	39	27*	3

Screening data from PubChem BioAssay.
